The values that follow come from PubChem BioAssay AID1794845 (National Center for Advancing Translational Sciences (NCATS), 2023).

Screen size: about 6,900 compounds; fewer than 10 were called active. Calls follow the shape of the dose curve; as a rule, active = well fitted curve in the direction sought with a large enough effect; inconclusive = small, poorly fitted or top-dose-only effect, or another doubt; inactive = no such curve, though single readings can be large or run the other way. Not all results are given here.

Metallo-beta-lactamase type 2 (Klebsiella pneumoniae), sequence (C7C422 whole entry, looked up): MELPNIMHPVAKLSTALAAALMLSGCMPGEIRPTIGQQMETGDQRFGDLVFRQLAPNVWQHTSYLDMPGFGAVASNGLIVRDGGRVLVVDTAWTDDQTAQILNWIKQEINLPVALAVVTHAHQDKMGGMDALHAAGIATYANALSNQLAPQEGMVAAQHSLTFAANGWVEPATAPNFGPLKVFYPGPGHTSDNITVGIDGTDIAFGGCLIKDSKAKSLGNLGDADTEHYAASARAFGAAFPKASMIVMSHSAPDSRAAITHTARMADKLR

This experiment has as its target Metallo-beta-lactamase type 2 (Klebsiella pneumoniae) (UniProt C7C422). Kind of experiment: qHTS to identify inhibitors of the New Delhi Metallo-beta-lactamase (NDM): primary screen against the NCATS Gemini Collection. Particulars: NDM-1 enzyme, meropenem hydrolysis, absorbance 300 nm; series mostly up to 38.4 µM. From the text: Assay Submitter (PI): James Inglese Ph.D., Patricia Dranchak Ph.D., Mahesh Aitha Ph.D. Assay Development and Screening Technology Laboratory (ADST) National Center for Advancing Translational Sciences (NCATS), Rockville, MD National Institute of Health (NIH), Bethesda, Maryland The metallo-beta-lactamases (MBL) are a main antibiotic resistance mechanism evolved by bacteria. There is an urgent clinical need for MBL inhibitors to mitigate this growing threat. To support a machine-based learning study, qHTS has been used to experimentally test inhibitors identified by prediction tools.
PROTOCOL TABLE (as described by Inglese et al., 2007) SEQUENCE No. (e.g., 1, 2, 3, etc.); […] (e.g., enzyme, Incubation, Reagent, etc.); VALUE; DESCRIPTION 1; NDM-1; 4 uL of 3 nM enzyme [2 nM final] in 50 mM HEPES (pH 7.0), 1 uM […], 0.01% Tween20; Use BioRaptr to dispense into Aurora black, clear bottom low base 1536-well plates 2; Compounds; 23 nL; Use Pin Tool (Wako) to transfer DMSO control and library compounds in DMSO 3; Incubate; >30 min 4; Reagent; 2 uL of 150 uM meropenem [50 uM final] 5; Incubate; 30 min. 6; Detector; Absorbance at 300 nm (bandwidth = 5 nm, 25 flashes/well) on Tecan Infinity NOTES (numbers refer to sequence above) 1; Column 1 of each plate received assay buffer without enzyme and columns 2-48 received enzyme for a final assay concentration of 2 nM. 2; Control plate contained DMSO in columns 1, 2, 3, and 4. 3; Compound interaction with enzyme. 4; Meropenem substrate was prepared in the same assay buffer as step 1 for a final assay concentration of 50 uM and added to all wells across the assay plates. 5; Substrate interaction with enzyme, plateau phase of kinetics. 6; Default reader settings were applied for absorbance read at 300 nm, bandwidth = 5 nm, 25 flashes/well. References: Inglese J, Shamu CE, Guy RK. 2007. Reporting data from high-throughput screening of small-molecule libraries. Nat Chem Biol. doi:10.1038/nchembio0807-438 Yasgar A, Shinn P, Jadhav A, Auld D, Michael S, Zheng W, Austin CP, Inglese J, Simeonov A. 2008. Compound Management for Quantitative High-Throughput Screening. J Lab Autom 13:79 - 89. doi:10.1016/j.jala.2007.12.004
For orientation: qHTS replaces the single test concentration by a dilution series.
Take `CCCN1CC2(CCN(Cc3nc(CCOC)no3)CC2)CC1C(=O)O` (stereo not drawn): the result was inactive.
In the case of `O=C(Cc1ccsc1)Nc1ccc2c(N3CCCC3)ncnc2c1` it was “inactive”; in that of `CN(C)Cc1nnc(C2CC(NC(=O)Cc3noc4ccccc34)C2)n1C` (stereo not drawn), “inactive”; in that of `O=C1NC2(CCN(Cc3ccccc3C(F)(F)F)C2)COc2ccccc21` (stereo not drawn), “inactive”.
Next, `CN(C)C[C@@H]1CN(Cc2ccncc2)C[C@H]1NC(=O)Cc1ccsc1`: “inactive”.
As for `COCc1ncc(C)n1C1CCCN(C(=O)CCCc2ccccc2)C1` (stereo not drawn), the result was inactive.
Next, `O=C(CC1CCCC1)N1CCCC(c2nn[nH]n2)C1` (stereo not drawn): “inactive”; `O=C1c2ccccc2CN1C1CCN(Cc2cccc3ccccc23)CC1`: “inactive”; `COc1ccc(-c2ccccc2NC(=O)C2CCCN(CC=C(C)C)C2)cc1` (stereo not drawn): “inactive”.
On to `O=C1NCCOCCN(S(=O)(=O)c2ccc3c(c2)CCC3)[C@@H]2CCCC[C@H]12`, for which the compound was classed as inactive.
Next, `CC(=O)c1cc(C(=O)NCc2c(C)ncc3c2CCNC3)[nH]n1`: “inactive”; `COc1ccc(C(=O)N2CCC([C@@H]3CNC[C@H]3CO)CC2)cc1`: “inactive”.
In the case of `CNC(=O)[C@@H](C1CC1)N1CCC[C@H]1C(=O)NCc1cccnc1`, the compound was called inactive.
In the case of `COC(=O)NCC(=O)N1CC[C@@H]2[C@@H](CCC(=O)N2CCc2ccccc2)C1` it was “inactive”; in that of `CCn1c(CN2CCN(c3nc4ccccc4s3)CC2)nnc1C1CC(N)C1` (stereo not drawn), “inactive”; in that of `CCn1cc(S(=O)(=O)NCC2Cn3cccc3C(=O)N2C)cn1` (stereo not drawn), “inactive”.
With `COc1ccc(CN2CCCC3(Cc4ccccc4CNC3=O)C2)c(OC)n1` (stereo not drawn), the compound was called inactive.
In the case of `Cc1cc(C)n(CCc2c(-c3ccccc3)ncn2C(C)CCCC(C)(C)O)n1` (stereo not drawn) it was “inactive”; in that of `CCc1nc(-c2c3n(c(=O)n(CC(=O)NC4CCCC4)c2=O)CCCCC3)no1`, “inactive”; in that of `CC(C)Cc1cc(CN2CCC(CO)(CN3CCCC3)CC2)[nH]n1`, “inactive”.
Turning to `OC1(CN2CCC(c3nc(-c4ccccc4)no3)CC2)CNCCOC1` (stereo not drawn), the outcome was inactive.
In the case of `CCN1CC2(CCN(Cc3nc(COC)no3)CC2)CC(c2ccccc2)C1=O` (stereo not drawn) it was “inactive”; in that of `Cc1noc(C)c1CCCNC(=O)c1ccc(NC[C@H]2C[C@H]3C=C[C@H]2C32CC2)nc1`, “inactive”.
For `CN(C)c1cccc(C(=O)NC2CCN(c3cc(-c4cccs4)[nH]n3)C2)c1` (stereo not drawn), the call was inactive.
`COc1ccccc1-c1ccc(CN2CCCC(c3nc4ccc(C)cc4c(=O)[nH]3)C2)cc1` (stereo not drawn): the compound was classed as inactive.
As for `C[S+](=O)([O-])N1CCC(Cn2ccc3c(N4CCOCC4)nc(-c4cccc5[nH]ncc45)cc32)CC1`, the outcome was inactive.
With `O=C(c1ccccn1)N1CCCC2(CNc3ccccc3[S+](=O)([O-])N2)C1` (stereo not drawn), the result was inactive.
`CN1CCCC(CN(C)C(=O)c2cc(-c3cnn(CCO)c3)nc3ccccc23)C1` (stereo not drawn): the outcome was inactive.
In the case of `Cc1cnc(C2CC2)n1C1CCCN(C(=O)c2ccoc2)C1` (stereo not drawn) it was “inactive”.
Next, `COc1ccc(C(=O)N2CCC3(CC2)OCC(C(=O)NC2CC2)N3C(=O)c2cccc(C)c2)cc1` (stereo not drawn): “inactive”; `Cc1ccsc1CN1CCc2nc(N3CCOCC3)[nH]c(=O)c2CC1`: “inactive”.
In the case of `O=C1NC2(CCCN(Cc3cncs3)C2)COc2ccccc21` (stereo not drawn) it was “inactive”.
Consider `CCS(=O)(=O)Nc1ccc(C)n(CC(=O)NC2CCCCC2)c1=O`, for which the compound was called inactive.
